Measurements published in ChEMBL document CHEMBL2218924, “A broad activity screen in support of a chemogenomic map for kinase signalling research and drug discovery” (Biochem J, 2013).

target: T1, Testis-specific serine/threonine-protein kinase 2 (Homo sapiens) (UniProt Q96PF2); conditions: at 1 µM
T1 sequence (whole entry): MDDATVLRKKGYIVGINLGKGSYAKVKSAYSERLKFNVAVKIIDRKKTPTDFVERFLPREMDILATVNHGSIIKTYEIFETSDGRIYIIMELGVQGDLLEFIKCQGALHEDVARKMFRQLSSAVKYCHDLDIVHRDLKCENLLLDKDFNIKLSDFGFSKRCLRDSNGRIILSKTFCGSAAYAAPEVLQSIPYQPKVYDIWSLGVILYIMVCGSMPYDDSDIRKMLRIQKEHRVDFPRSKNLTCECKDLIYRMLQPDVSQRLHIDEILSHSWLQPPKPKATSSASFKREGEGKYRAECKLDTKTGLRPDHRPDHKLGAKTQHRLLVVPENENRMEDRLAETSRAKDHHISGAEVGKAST

Row | Compound | residual activity [%]
1 | O=C1Nc2ccc(Cl)cc2/C1=C/c1cc(Cl)c(O)c(Cl)c1 | 76
2 | CCOC(=O)c1c(C)[nH]c(/C=C2\C(=O)Nc3ccccc32)c1C | 90
3 | O=C1Nc2cc(Br)ccc2/C1=C1/Nc2ccccc2/C1=N\O | 73
4 | O=C1NC(=O)c2c1c1c3ccccc3[nH]c1c1[nH]c3cc(Br)ccc3c21 | 102
5 | COc1ccc(S(=O)(=O)N(CCO)c2ccccc2CN(C)C/C=C/c2ccc(Cl)cc2)cc1 | 101
6 | Cc1nc2cc3nc(-c4cccs4)cnc3cc2n1C | 104
7 | Cn1nc2c3c(cccc31)C(=O)c1ccccc1-2 | 79
8 | O=C(O)c1ccc2c3c1cccc3c(=O)n1c3ccccc3nc21 | 118
9 | O=C(Nc1cccc(Nc2cc(Nc3cccc(C(F)(F)F)c3)ncn2)c1)C1CC1 | 91
10 | COc1cc2ncnc(Nc3ccc(Oc4ccccc4)cc3)c2cc1OC | 97
11 | C[C@@H](N)[C@H]1CC[C@H](C(=O)Nc2ccncc2)CC1 | 102
12 | CCN1/C(=C/C(C)=O)Sc2ccc(OC)cc21 | 77
13 | O=C(O)/C=C/c1cc(Br)c(Br)c(Br)c1Br | 96
14 | CO[C@@H]1[C@H](N(C)C(=O)c2ccccc2)C[C@H]2O[C@]1(C)n1c3ccccc3c3c4c(c5c6ccccc6n2c5c31)C(=O)NC4 | 51
15 | CCN(CC)CCCCN1c2ccccc2Oc2ccc(Cl)cc21 | 109
16 | COc1ccc(C(=O)Nc2sc3c(c2C(N)=O)CCCC3)cc1OC | 94
17 | O=C1Cc2c([nH]c3ccc(Br)cc23)-c2ccccc2N1 | 96
18 | Cc1nc(-c2ccccc2)c(-c2ccncc2)o1 | 97
19 | CCCCc1c(-c2ccc(O)cc2)[nH]c2nccnc12 | 94
20 | Oc1cccc(-c2nc(N3CCOCC3)c3oc4ncccc4c3n2)c1 | 93

Row | Compound | residual activity [%]
21 | CCN(CC)C(=O)c1ccc(Nc2nc(OCC3CCCCC3)c3nc[nH]c3n2)cc1 | 62
22 | Nc1n[nH]c2nnc(-c3c(-c4ccccc4)nn4ccccc34)cc12 | 104
23 | O=c1cc(-c2cccc3c2Sc2ccccc2S3)oc(N2CCOCC2)c1 | 112
24 | Nc1nc(Nc2ccc(S(N)(=O)=O)cc2)nn1C(=O)c1c(F)cccc1F | 103
25 | COc1cc2ncnc(Nc3ccc(NC(=O)c4ccccc4)cc3)c2cc1OC | 106
26 | Cc1cncc2cccc(S(=O)(=O)N3CCCN(C(=O)CN)C[C@H]3C)c12 | 80
27 | CC#CC(=O)Nc1cc2c(Nc3ccc(F)c(Cl)c3)ncnc2cn1 | 87
28 | O=C(c1ccccc1)c1ccc(N2CCOCC2)cc1O | 87
29 | Cn1sc(=O)n(Cc2ccccc2)c1=O | 88
30 | Cc1cc2ncc(-c3ccccc3)nc2cc1C | 91
31 | Nc1ncnc2c1cnn2-c1ccccc1 | 93
32 | COc1ccc2c(c1)c(C1=C(c3c[nH]c4ccccc34)C(=O)NC1=O)cn2CCCN(C)C | 81
33 | CCC(=O)Nc1ccc2ncnc(Nc3cccc(Br)c3)c2c1 | 95
34 | COc1cc2ncnc(N3CCN(C(=O)Nc4ccc(Oc5ccccc5)cc4)CC3)c2cc1OC | 96
35 | O=C(NC(NC(=S)Nc1ccc(F)c([N+](=O)[O-])c1)C(Cl)(Cl)Cl)C(c1ccccc1)c1ccccc1 (stereo not given) | 102
36 | CC(=O)O/N=C1\C(=C2\C(=O)Nc3cc(Br)ccc32)Nc2ccccc21 | 79
37 | COc1cc2ncc(-c3ccccc3)nc2cc1OC | 76
38 | NC(=O)c1ccc2[nH]c(-c3ccc(Oc4ccc(Cl)cc4)cc3)nc2c1 | 98
39 | COc1ccc(CNc2nc(N(CCO)CCO)nc3c2ncn3C(C)C)cc1 | 98
40 | O=C1NC(=O)/C(=C\c2ccc3nccnc3c2)S1 | 90
